According to PubChem BioAssay (NCATS):
Records with an inconclusive call do not appear. A number with no mark means an inactive call. Calls follow the shape of the dose curve; as a rule, active = well fitted inhibition curve with a large enough effect in the signal ratio, with a control signal flat (not every such curve was filed as active); inconclusive = small, poorly fitted or top-dose-only effect, or effect the other way, or a change in a side signal; inactive = flat fitted curve, though single readings scatter; the % refers to the signal ratio.

molecular target: Peroxisome proliferator-activated receptor gamma (Homo sapiens) (UniProt P37231); experiment: qHTS assay for small molecule antagonists of peroxisome proliferator-activated receptor gamma signaling (AID 588537); conditions: HEK293 PPARg-UAS-bla, beta-lactamase ratio, antagonist mode; series mostly up to 76.8 µM; activity, negative = inhibition: at the top concentration;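 also: reporter cells co-stimulated with 50 nM rosiglitazone agonist during compound treatment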
Excerpt: NIH Chemical Genomics Center [NCGC]
U.S. Environmental Protection Agency [EPA]
National Institutes of Environmental Health Sciences [NIEHS]
National Toxicology Program [NTP]
The Peroxisome proliferator-activated receptors (PPARs) are lipid-activated transcription factors of the nuclear receptor superfamily with three distinct subtypes namely PPAR alpha, PPAR delta (also called PPAR beta) and PPAR gamma. All these subtypes heterodimerizes with Retinoid X receptor (RXR) and these heterodimers regulate transcription of various genes. PPAR-gamma (glitazone receptor) ligands have been used in the treatment of type 2 diabetes and dyslipidaemia. It is involved in the regulation of glucose and lipid metabolism. PPAR-gamma activates certain genes like Paraoxonase 1 which is responsible for hydrolyzing organophosphates. PPAR-gamma ligands may also be therapeutically important in the treatment of coronary artery disease, obesity and cancer and atherosclerosis.
NCGC Assay Protocol Summary
Using a beta-lactamase reporter-gene under control of Peroxisome Proliferator-Activated-gamma (PPAR-gamma) response element, a cell-based assay [GeneBLAzer PPAR-gamma-UAS-bla assay developed by Invitrogen] was used to measure PPAR-gamma ligands signaling. GeneBLAzer PPAR-gamma-UAS-bla-HEK293 cells were used with assay medium containing 1% charcoal/dextran treated FBS. The assay was performed in clear bottom black Greiner 1536-well plates. Library compounds were measured for their ability to inhibit the reporter gene activity. Compounds were screened in a titration series in 1536-well format. The fluorescence intensity (405 nm excitation, 460/530 nm emission) was measured using an EnVision plate reader. Data was normalized relative to Rosiglitazone control (50 nM, 100%), and DMSO only wells (basal, 0%). Concentration-response titration points for each compound were fitted to the Hill equation yielding concentrations of half-maximal inhibition (IC50) and maximal response (efficacy) values.
qHTS protocol for PPAR-gamma beta-lactamase assay in antagonist mode
[Step] [Parameter] [Value] [Description]
1. Reagent; 5 uL; 3000 cells/well
2. Incubation; 37 C for 6-6.5 hrs
4. Controls (GW9662, PPAR-gamma antagonist); 23 nL,
5. Agonist (Stimulator); 1uL; Rosiglitazone at 50 nM (final) concentration
6. Incubation; 37 C for 16 hrs
7. Detection reagent; 1 uL of CCF4-dye
8. Incubation; RT for 2 hrs
9. Detection; Fluorescence; Envision plate reader

Chain of Peroxisome proliferator-activated receptor gamma (Homo sapiens) (P37231 whole entry, looked up): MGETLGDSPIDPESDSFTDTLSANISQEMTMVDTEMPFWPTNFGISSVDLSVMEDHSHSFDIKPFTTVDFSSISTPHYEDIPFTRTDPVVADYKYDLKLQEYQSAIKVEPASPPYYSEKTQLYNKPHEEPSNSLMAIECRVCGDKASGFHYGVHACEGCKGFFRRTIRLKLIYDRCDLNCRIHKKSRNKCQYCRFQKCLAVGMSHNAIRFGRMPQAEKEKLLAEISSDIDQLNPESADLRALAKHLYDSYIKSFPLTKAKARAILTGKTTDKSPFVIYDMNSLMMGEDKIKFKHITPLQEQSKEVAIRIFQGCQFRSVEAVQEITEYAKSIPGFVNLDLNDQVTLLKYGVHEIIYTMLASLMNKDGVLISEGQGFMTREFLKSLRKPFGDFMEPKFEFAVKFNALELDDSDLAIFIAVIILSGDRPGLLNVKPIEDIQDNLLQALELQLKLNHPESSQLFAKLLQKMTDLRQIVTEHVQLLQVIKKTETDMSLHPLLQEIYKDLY

Row | Structure (SMILES) | activity, negative = inhibition
1 | Cc1ccc2c(c1)C(=O)OC2=O | -0.145%
2 | C[N+](C)(C)CC(O)CCl (stereo not given) | 1.22%
3 | CC(=O)/C=C/C1C(C)=CCCC1(C)C (stereo not given) | 2.83%
4 | Cl[Si](Cl)(Cl)c1ccccc1 | -0.674%
5 | COC(OC)(C(=O)c1ccccc1)c1ccccc1 | 1.51%
6 | CCCCCCCC(=O)OC | 1.75%
7 | COC(=O)c1cccc(C)c1S(=O)(=O)NC(=O)Nc1nc(OCC(F)(F)F)nc(N(C)C)n1 | 13.2%
8 | CCCCCCCCCCCCCCCC | -1.97%
9 | CCOC(=O)COc1cc(-n2ncc(C(F)(F)F)c(C)c2=O)c(F)cc1Cl | -5.68%
10 | CCCCCCCCCCCCCC(=O)OC | 3.77%
11 | Cn1c(=O)[nH]c(=O)n(C2CCC(O)CC2)c1=O (stereo not given) | 6.95%
12 | S=C(S)NCCNC(=S)S | -2.6%
13 | CCCCCCCCCc1ccccc1 | 2.09%
14 | O=C(O)c1cc2ccccc2cc1O | 13.8%
15 | O=C1CCCC/C=C/CCCCCCCCCO1 | 1.09%
16 | Cc1ccc(C(=O)c2ccccc2)cc1 | 5.01%
17 | CCCCCCc1ccc(N)cc1 | 2.39%
18 | Fc1ccc(Br)cc1 | 5.32%
19 | C=C(C)C(=O)OCCC[Si](OC)(OC)OC | 4.56%
20 | CC(C)OB(OC(C)C)OC(C)C | 4.33%

Row | Structure (SMILES) | activity, negative = inhibition
21 | COC(=O)c1ccc(C(=O)OC)cc1 | 2.49%
22 | CC(C)CCCCOC(=O)c1ccccc1C(=O)OCCCCC(C)C | 9.91%
23 | CC(C)(C)c1cc(C(C)(C)C)c(O)c(C(C)(C)C)c1 | 10.3%
24 | C=C(C)C(=O)OCCOCCOCCOC(=O)C(=C)C | 9.04%
25 | CC(=O)CC(=O)Nc1ccc(C)cc1C | 6.29%
26 | CCOC(=O)[C@H](C)Oc1ccc(Oc2nc3ccc(Cl)cc3o2)cc1 | -6.47%
27 | S=C([S-])NCCNC(=S)[S-].[Mn+2] | -11.9%
28 | O=C(OCC1CCC2OC2C1)C1CCC2OC2C1 (stereo not given) | 13.5%
29 | CCCCOCCOCCOCCO | 0.735%
30 | CCCCOC(=O)c1ccccc1 | -0.591%
31 | CC/C=C\CCOC(=O)c1ccccc1O | 4.51%
32 | CCCCCCCCCCCCN | 7.11%
33 | CCCCC(CC)COC(=O)c1ccc(C(=O)OCC(CC)CCCC)cc1 (stereo not given) | 4.51%
34 | C=CC(=O)OCCOc1ccccc1 | -6.4%
35 | CCNc1nc(NC(C)CC)nc(OC)n1 (stereo not given) | 4.95%
36 | CCCCCCCCCCCC[N+](C)(C)C | -10.5%
37 | CS(C)=O | -0.138% [at 54 mM]
38 | COc1ccc(OC)c(OC)c1 | -5.28%
39 | COCCOCCOCCOC | 4.98%
40 | C[Si]1(C)O[Si](C)(C)O[Si](C)(C)O1 | 4.38%
